# Measurements published in the supplement of paper PMC11417369.
# ± gives the standard deviation of the averaged measurements. Whole data set: some 25,000 sequences, median “ln(normalized median fluorescence intensity)” near 8.6, cut for the highest 2% near 10. The sample as a whole holds a higher share of the highest values than the screen did.
# Tested on: PfAP2-EXP AP2 domain (GST-tagged)
# Test: gcPBM binding intensity (ln(normalized median fluorescence intensity)); higher = stronger DNA binding
# Method in brief: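 Binding intensity is defined as the maximum Masliner-normalised natural-log median intensity across replicate spots for either probe orientation. It was measured on an Agilent 4 × 180k array of primer-extended double-stranded 36-bp intergenic genomic probes and negative controls, to which GST-tagged P. falciparum DNA-binding domains made in E. coli were applied for 1 h in 1× PBS with 1% milk, 0.2 mg/ml BSA, 0.5% salmon testes DNA and 0.03% Triton X-100. Detection was by Alexa488 anti-GST antibody and scanning at 488 nm.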
row,Sequence,gcPBM binding intensity (ln)
1,TTATTTTTCAATGAAAAGGATTATATATATATATAT [CACACA_negctrl_site757],10.2 ± 0.13
2,TACATATATGATAAAAGTACATATAAATATACATAA [XGTACX_site3804],8.45 ± 0.33
3,TATAAAATTTAAATTATACACACTTAAGTAACATCA [CACACA_site531],8.74 ± 0.35
4,TATTACACATATTATACACACATATATTATATATAT [CACACA_site4951],8.69 ± 0.25
5,TATATATTATATATATGTACTTATTTATTAATTTAT [XGTACX_site5253],8.29 ± 0.25
6,TTGTATATATATGGAAAAATATATATATATATATAT [GTGCAC_negctrl_site591],10.3 ± 0.29
7,CACAGATATATACATACACACATATATACACATATA [CACACA_site6323],8.58 ± 0.38
8,TACTGATCCACATTTATACACACCTCGGTTTGTAGA [CACACA_site417],8.56 ± 0.4
9,TAAATAATATCTATCACACACGCATATATACATATA [CACACA_site2622],8.32 ± 0.44
10,TATATATATTTATGTACACACACACCGATAAATAAA [CACACA_site4404],8.91 ± 0.48
11,AAAAATAAAAGGTGTGCACACAAAAATATATATATA [CACACA_site8507],9.74
12,TGTAGTCTGGAGAAACGTACACAGTATCTGGTAACA [XGTACX_site4938],8.34 ± 0.36
13,TATTATAATAAAATATGTACACACATACACACATAT [XGTACX_site2360],8.8 ± 0.33
14,TAAAATTTACAACACTGTACTTGAATTTATCTTTAA [XGTACX_site241],8.25 ± 0.37
15,ATGCACATTTATAAAAGTACATGTATGTAATATGTT [XGTACX_site830],8.77 ± 0.33
16,ATAAAAACATAAAAATGTACATATATATATATATAT [XGTACX_site7165],10.1 ± 0.25
17,ATATATATATATATGTGTACTTATATATTTAAAAAA [XGTACX_site1761],10 ± 0.27
18,TGTATTATATATGTGTGTACATATTTTTTTTTTTTT [XGTACX_site3351],8.47 ± 0.34
19,TATATATCGCATAAAACACACAAAAAAAAAATTAAA [CACACA_site7767],8.35 ± 0.59
20,TCTTATCATTTTAAATCACACACATATATATATATA [CACACA_site8925],10.2 ± 0.16
21,ATTTTGTTTTTTTTTGCACACCATAAGGAGTGTAGG [CACACA_site1414],8.84 ± 0.41
22,CATTATTATTAACATACACACGTGTTAAATACACCC [CACACA_site6118],8.91 ± 0.6
23,GTATATATATATTTATGTACTTACCTACATAATTAT [XGTACX_site4435],8.84 ± 0.24
24,AAAAAAAAAAAAGAAAAATATATATATAAATAAATA [GTGCAC_negctrl_site569],8.29 ± 0.67
25,AGGTAGTTCTGTATCACACACATATATATATATATA [CACACA_site2214],10.3 ± 0.47
26,TTTATTATATTTTTTTGTACATATTGATGTATATAA [XGTACX_site6527],8.59 ± 0.28
